From the supplement of paper PMC4466140 come the findings set out here.

Where only a bound is given, the exact number is not on record here.

The target of one test is SpBzz1-D2. The test is described as follows: SPOT peptide array binding signal intensity (averaged, normalized) (arbitrary units (background-subtracted, floor 0; scale differs between SH3 domains)); higher = stronger binding of the SH3 domain to the peptide. Summed up:
(§1)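 GST-fused SH3 domains from four yeast species were expressed in E. coli BL21(DE3), purified on glutathione Sepharose and incubated at 10 μg/ml overnight at 4°C in TBS-based blocking buffer on cellulose membranes carrying synthetic 15-mer peptides, with cysteines replaced by serines. Bound protein was detected with anti-GST antibody, an HRP anti-mouse secondary and luminol, then imaged and quantified with Genespotter. Binding signal is the normalized, background-subtracted spot intensity averaged over replicates, in arbitrary units that differ between domains.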
Consider IVNKPLPPLPVAGSS, for which the “SPOT peptide array binding signal intensity” value was at most 0.

For a further test, the target named is SpCyk3. Described as above. Summed up:
as §1
As for IVNKPLPPLPVAGSS, the “SPOT peptide array binding signal intensity” value was found to be 3.

For a further test, the target named is SpHof1. The description is as above. Summed up: as §1
Turning to IVNKPLPPLPVAGSS, the “SPOT peptide array binding signal intensity” value turned out to be 2930.

In another test the target is SpHof1-2. The test is described as above. Summed up:
as §1
Regarding IVNKPLPPLPVAGSS, the “SPOT peptide array binding signal intensity” value is 3490.

Another test has as its target SpHof1-3. The description is as above. In a few lines:
as §1
With IVNKPLPPLPVAGSS, the “SPOT peptide array binding signal intensity” value stood at 5540.

The target of another test is SpHse1. The test is described as above. In a few lines: as §1
On to IVNKPLPPLPVAGSS, for which the “SPOT peptide array binding signal intensity” value was determined as 15.

Another test addresses SpLsb1. The test is described as above. In a few lines: as §1
Consider IVNKPLPPLPVAGSS, for which the “SPOT peptide array binding signal intensity” value was 47.

A further test addresses SpLsb4. Described as above. Summed up:
as §1
Consider IVNKPLPPLPVAGSS, for which the “SPOT peptide array binding signal intensity” value was 1.5.

A further test has as its target SpMyo1. The description is as above. Summed up:
as §1
On to IVNKPLPPLPVAGSS, for which the “SPOT peptide array binding signal intensity” value worked out at 184.

The target of the next test is SpNbp2. Described as above. Summed up:
as §1
As for IVNKPLPPLPVAGSS, the “SPOT peptide array binding signal intensity” value stood at 11.

A further test has as its target SpPex13. Described as above. In a few lines:
as §1
Consider IVNKPLPPLPVAGSS, for which the “SPOT peptide array binding signal intensity” value was determined as 15.

The next test addresses SpRvs167. Described as above. In a few lines: as §1
Regarding IVNKPLPPLPVAGSS, the “SPOT peptide array binding signal intensity” value is 1580.

The next test addresses SpSla1-D1-D2. The test is described as above. In a few lines:
as §1
For IVNKPLPPLPVAGSS, the “SPOT peptide array binding signal intensity” value was 1200.

The target in a further test is SpSla1-D3. Described as above. In a few lines:
as §1
With IVNKPLPPLPVAGSS, the “SPOT peptide array binding signal intensity” value was at most 0.
